Values without a mark were called inactive. For part of these data: Measured potencies and affinities stand elsewhere. Active and inactive are the calls of the source. Unless noted, the rule behind the calls is not given here.

We go through three compounds from PubChem BioAssay.

The nature of test [1]: antimalarial activity against Dd2 strain (AID 2302;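 active = growth inhibition above 50% at the single 2 µM test dose, taken to imply half-maximal potency below 2 µM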;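 note: 0% = DMSO untreated growth and 100% = chloroquine plus artemisinin killed control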). Conditions: P. falciparum Dd2 in RBCs, LDH growth readout, 72 h; at 2 µM; active compounds read high.
Test [2] is described as follows: human hepatoma cell viability loss – ATP luminescence, cytotoxicity control for P. falciparum antimalarial project, primary screen (AID 2303;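 active = inhibition above 50%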;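 note: 0% = DMSO wells and 100% = digitonin-killed cells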). Conditions: HepG2 viability, 24-48 h, at 10 µM, active compounds read high.
Test [3] deals with L-lactate dehydrogenase (Plasmodium falciparum (isolate CDC / Honduras)) (UniProt Q27743). As to the kind of experiment: PfLDH activity inhibition – cell lysate, 3D7 strain, counter-screen for P. falciparum growth inhibition project (AID 2304).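 Note: 0% = vehicle and 100% = reference inhibitor.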 Conditions: P. falciparum 3D7 crude extract, LDH APAD/NBT absorbance; at 2 µM; active compounds read high. In general terms: A counterscreen serves to expose hits that act by an unwanted route or on another target.

Test [4] is described as follows: inhibition of 3D7 malaria parasite growth – strain 3D7 (AID 2306).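 Note: 0% = DMSO wells and 100% = chloroquine plus artemisinin control wells.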 The following applies: P. falciparum 3D7 erythrocytic growth, LDH absorbance, 72 h; at 2 µM; active compounds read high.
For test [5], the target named is Calcium-dependent protein kinase 1 (Plasmodium falciparum (isolate 3D7)) (UniProt P62344). Description: PfCDPK1 kinase inhibitors, biochemical, TCAMS library (AID 1159585; cut-off not given, nearly all actives have IC50 up to about 0.98 µM;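 note: inhibitors leave more ATP so luminescence rises with inhibition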). The following applies: recombinant PfCDPK1, Kinase-Glo ATP depletion luminescence. (Kinase-Glo measures the ATP left after a reaction by luminescence.)
Test [6] has as its target Plasmodium falciparum protein kinase 6 (PK6, PF3D7_1337100) (UniProt Q8IDW1). As to the kind of experiment: PfPK6 kinase inhibitors, biochemical, TCAMS library (AID 1159586). Conditions: recombinant PfPK6, Kinase-Glo ATP depletion luminescence.
Test [7] concerns the target Protein kinase 7 (PK7), Plasmodium falciparum 3D7 (PF3D7_0213400) (UniProt Q7YTF7). As to the kind of experiment: inhibition of Plasmodium PK7 catalytic activity – biochemical, TCAMS antimalarial set, Kinase-Glo luminescence (AID 1159587). Conditions: recombinant PfPK7, Kinase-Glo ATP depletion luminescence.
The target in test [8] is Calcium-dependent protein kinase 4 (Plasmodium falciparum (isolate 3D7)) (UniProt Q8IBS5). Description: PfCDPK4 kinase inhibitors, biochemical, TCAMS library (AID 1159588; cut-off not given, nearly all actives have IC50 up to about 0.91 µM). Conditions: recombinant PfCDPK4, Kinase-Glo ATP depletion luminescence.
Calcium-dependent protein kinase 4 (Plasmodium falciparum (isolate 3D7)), sequence (Q8IBS5 whole entry, looked up): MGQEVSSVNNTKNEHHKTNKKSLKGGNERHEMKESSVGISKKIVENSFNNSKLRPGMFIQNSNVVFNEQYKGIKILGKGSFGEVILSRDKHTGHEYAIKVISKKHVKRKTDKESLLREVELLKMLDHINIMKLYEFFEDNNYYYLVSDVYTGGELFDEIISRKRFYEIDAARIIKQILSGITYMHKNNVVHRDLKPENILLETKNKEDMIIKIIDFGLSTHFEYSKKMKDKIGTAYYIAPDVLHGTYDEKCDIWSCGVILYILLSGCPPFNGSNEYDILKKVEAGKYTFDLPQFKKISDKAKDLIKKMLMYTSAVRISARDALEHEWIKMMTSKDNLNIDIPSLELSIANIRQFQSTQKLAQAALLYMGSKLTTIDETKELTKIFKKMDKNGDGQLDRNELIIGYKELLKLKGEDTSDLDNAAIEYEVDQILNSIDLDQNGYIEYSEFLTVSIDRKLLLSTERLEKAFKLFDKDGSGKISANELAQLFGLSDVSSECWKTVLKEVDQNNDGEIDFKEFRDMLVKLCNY

Plasmodium falciparum protein kinase 6 (PK6, PF3D7_1337100), sequence (Q8IDW1 1-305): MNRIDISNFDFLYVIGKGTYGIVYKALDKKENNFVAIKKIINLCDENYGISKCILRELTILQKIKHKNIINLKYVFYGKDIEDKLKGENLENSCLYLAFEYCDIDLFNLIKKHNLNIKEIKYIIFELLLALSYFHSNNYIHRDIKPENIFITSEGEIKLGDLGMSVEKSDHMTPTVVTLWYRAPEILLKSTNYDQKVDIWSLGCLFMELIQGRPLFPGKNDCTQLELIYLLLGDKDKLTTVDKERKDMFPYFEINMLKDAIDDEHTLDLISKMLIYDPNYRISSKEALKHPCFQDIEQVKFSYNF
Protein kinase 7 (PK7), Plasmodium falciparum 3D7 (PF3D7_0213400), sequence (Q7YTF7 1-343): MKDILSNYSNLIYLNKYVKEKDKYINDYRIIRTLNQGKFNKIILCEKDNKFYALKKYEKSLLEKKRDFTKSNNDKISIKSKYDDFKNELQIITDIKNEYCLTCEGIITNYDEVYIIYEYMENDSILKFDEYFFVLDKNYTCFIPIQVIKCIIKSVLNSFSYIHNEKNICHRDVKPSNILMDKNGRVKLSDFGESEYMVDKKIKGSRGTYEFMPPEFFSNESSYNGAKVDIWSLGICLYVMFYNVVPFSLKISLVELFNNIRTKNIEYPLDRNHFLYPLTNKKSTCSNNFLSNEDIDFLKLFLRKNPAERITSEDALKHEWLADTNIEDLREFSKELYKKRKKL
L-lactate dehydrogenase (Plasmodium falciparum (isolate CDC / Honduras)), sequence (Q27743 whole entry, looked up): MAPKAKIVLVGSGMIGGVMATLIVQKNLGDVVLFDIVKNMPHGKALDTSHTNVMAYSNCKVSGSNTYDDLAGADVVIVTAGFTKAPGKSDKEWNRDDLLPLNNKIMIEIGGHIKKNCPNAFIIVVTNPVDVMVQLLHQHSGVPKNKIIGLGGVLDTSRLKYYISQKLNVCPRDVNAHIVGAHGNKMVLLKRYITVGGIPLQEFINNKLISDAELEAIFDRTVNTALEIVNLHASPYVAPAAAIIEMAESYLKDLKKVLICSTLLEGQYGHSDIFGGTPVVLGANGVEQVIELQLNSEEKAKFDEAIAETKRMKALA
Calcium-dependent protein kinase 1 (Plasmodium falciparum (isolate 3D7)), sequence (P62344 whole entry, looked up): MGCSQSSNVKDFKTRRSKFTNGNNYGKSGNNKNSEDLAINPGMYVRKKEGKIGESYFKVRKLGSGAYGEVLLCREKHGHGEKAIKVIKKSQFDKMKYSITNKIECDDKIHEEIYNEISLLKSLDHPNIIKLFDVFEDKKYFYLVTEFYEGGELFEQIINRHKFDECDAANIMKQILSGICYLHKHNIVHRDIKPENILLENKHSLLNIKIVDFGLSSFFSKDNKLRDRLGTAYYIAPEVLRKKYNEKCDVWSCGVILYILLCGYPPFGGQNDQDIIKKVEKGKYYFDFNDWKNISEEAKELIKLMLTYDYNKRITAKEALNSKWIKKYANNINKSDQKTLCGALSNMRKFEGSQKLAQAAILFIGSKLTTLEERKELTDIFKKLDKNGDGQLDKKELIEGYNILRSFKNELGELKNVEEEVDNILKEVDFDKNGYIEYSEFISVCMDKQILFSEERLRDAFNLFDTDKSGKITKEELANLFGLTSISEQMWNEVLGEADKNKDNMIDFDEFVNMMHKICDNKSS

For orientation: inhibition means the change of the read-out against control, counted positive when it falls. Turning to `CN(C)CCCN(C)c1cccc2c1nc(-c1cccnc1)n2CCNCc1ccccc1`, the growth inhibition in test [1] is 88% (active); in test [4], 89% (active). For the same compound, the inhibition in test [2] and in test [3] was 4% throughout. The result in test [5], in test [6], in test [7] and in test [8] was inactive.
As to `Fc1cccc(COc2ccc(Nc3ncnc4sc(C#CCNC5CCC5)cc34)cc2Cl)c1`, the growth inhibition in test [1] is 73% (active); in test [4] it was 100% (active). Further, the inhibition in test [2] is 15%; in test [3] it was 9%. The outcome in test [5], in test [6], in test [7] and in test [8] was inactive.
On to `FC(F)(F)c1cccc(CNCC2CCN(Cc3ccc4c(c3)OCO4)CC2)c1`, for which the values for the growth inhibition in test [1] and in test [4] were 19% and 100% (active), respectively. Besides, the inhibition in test [2] is 21%; in test [3], 1%. Besides, the outcome in test [5], in test [6], in test [7] and in test [8] was inactive.
